Experimental data published in the supplement of paper PMC10849652.
Of roughly 7,900 targets only a part is listed; those with a hit were picked by preference. About 0.6% of all pairs of compound and target were hits.

Tests used:
Assay in all cases: log2 fold change, soluble protein after heating vs DMSO (PISA); higher = thermal stabilisation; K562 cells, 10 uM, 30 min; active = over 0.2 and 3.5 SD of the protein, either way, in both replicates (recomputed)
saracatinib = compound: CN1CCN(CCOc2cc(OC3CCOCC3)c3c(Nc4c(Cl)ccc5c4OCO5)ncnc3c2)CC1 [saracatinib]
How it was run: (§1)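 Soluble protein was defined as the supernatant after 21,000xg for 90 min. It came from K562 cells at 2×10^6 cells/mL given 10 μM compound for 30 min, heated in aliquots for 3 min across 48°C-58°C, pooled, and extracted in PBS with 0.5% NP-40 at 4°C, and was quantified by TMTpro 16plex LC-MS/MS with equalised channel sums. Thermal stability against control samples, from duplicates, is reported as log2 fold change.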

sotrastaurin = compound: CN1CCN(c2nc(C3=C(c4c[nH]c5ccccc45)C(=O)NC3=O)c3ccccc3n2)CC1 [sotrastaurin]
How it was run: as §1

alvocidib = compound: CN1CC[C@H](c2c(O)cc(O)c3c(=O)cc(-c4ccccc4Cl)oc23)[C@H](O)C1 [alvocidib]
How it was run: as §1

Tubastatin A = compound: CN1CCc2c(c3ccccc3n2Cc2ccc(C(=O)NO)cc2)C1 [Tubastatin A]
How it was run: as §1

[1] = compound: CNC(=O)C1=CC=CC=C1NC2=NC(=NC=C2Cl)NC3=C(C=C(C=C3)N4CCOCC4)OC
How it was run: as §1

defactinib = compound: CNC(=O)c1ccc(Nc2ncc(C(F)(F)F)c(NCc3nccnc3N(C)S(C)(=O)=O)n2)cc1 [defactinib]
How it was run: as §1

rucaparib = compound: CNCc1ccc(-c2[nH]c3cc(F)cc4c3c2CCNC4=O)cc1 [rucaparib]
How it was run: as §1

[2] = compound: CNc1nc(-c2ccc3c(N)n[nH]c3c2)cc(N2C[C@@H](C(=O)NC3CCCCC3)CC[C@H]2C)n1
How it was run: as §1

encorafenib = compound: COC(=O)N[C@@H](C)CNc1nccc(-c2cn(C(C)C)nc2-c2cc(Cl)cc(NS(C)(=O)=O)c2F)n1 [encorafenib]
How it was run: as §1

[3] = compound: COC(=O)[C@H](CCSC)NC(=O)C1=C(C=C(C=C1)NC[C@H](CS)N)C2=CC=CC=C2
How it was run: as §1

[4] = compound: COC1=CC=C(C=C1)CN2C=CC3=C2C=C(C=C3)C(=O)NO
How it was run: as §1

filanesib = compound: CON(C)C(=O)N1N=C(c2cc(F)ccc2F)S[C@@]1(CCCN)c1ccccc1 [filanesib]
How it was run: as §1

zotarolimus = compound: CO[C@H]1C[C@@H]2CC[C@@H](C)[C@@](O)(O2)C(=O)C(=O)N2CCCC[C@H]2C(=O)O[C@H]([C@H](C)C[C@@H]2CC[C@H](n3cnnn3)[C@H](OC)C2)CC(=O)[C@H](C)/C=C(\C)[C@@H](O)[C@@H](OC)C(=O)[C@H](C)C[C@H](C)/C=C/C=C/C=C/1C [zotarolimus]
How it was run: as §1

idasanutlin = compound: COc1cc(C(=O)O)ccc1NC(=O)[C@@H]1N[C@@H](CC(C)(C)C)[C@](C#N)(c2ccc(Cl)cc2F)[C@H]1c1cccc(Cl)c1F [idasanutlin]
How it was run: as §1

alisertib = compound: COc1cc(Nc2ncc3c(n2)-c2ccc(Cl)cc2C(c2c(F)cccc2OC)=NC3)ccc1C(=O)O [alisertib]
How it was run: as §1

[5] = compound: COc1cc2nc(-c3cc(F)ccc3O)nc(N[C@@H]3CNC[C@H]3C(C)(C)O)c2cc1OC
How it was run: as §1

gefitinib = compound: COc1cc2ncnc(Nc3ccc(F)c(Cl)c3)c2cc1OCCCN1CCOCC1 [gefitinib]
How it was run: as §1

[6] = compound: COc1cccc2cc(-c3nc([C@H]4CC[C@H](C(=O)O)CC4)n4ncnc(N)c34)[nH]c12
How it was run: as §1

lapatinib = compound: CS(=O)(=O)CCNCc1ccc(-c2ccc3ncnc(Nc4ccc(OCc5cccc(F)c5)c(Cl)c4)c3c2)o1 [lapatinib]
How it was run: as §1

pictilisib = compound: CS(=O)(=O)N1CCN(Cc2cc3nc(-c4cccc5[nH]ncc45)nc(N4CCOCC4)c3s2)CC1 [pictilisib]
How it was run: as §1

Measured: log2 fold change

STRN (UniProt O43815)
inactive: saracatinib 0.022 | sotrastaurin 0.026 | alvocidib -0.097 | Tubastatin A 0.013 | [1] -0.007 | defactinib -0.076 | rucaparib -0.007 | [2] -0.026 | encorafenib 0.017 | [3] -0.017 | [4] -0.002 | filanesib -0.002 | zotarolimus 0.052 | idasanutlin -0.018 | alisertib -0.083 | [5] -0.003 | gefitinib 0.02 | [6] 0.017 | lapatinib 0.015 | pictilisib 0.006

SMARCA5 (UniProt O60264)
inactive: saracatinib -0.084 | sotrastaurin -0.235 | alvocidib -0.193 | Tubastatin A 0.082 | [1] 0.038 | defactinib -0.145 | rucaparib 0.035 | [2] 0.065 | encorafenib 0.116 | [3] 0.01 | [4] 0.047 | filanesib 0.047 | zotarolimus 0.043 | idasanutlin 0.059 | alisertib -0.064 | [5] -0.049 | gefitinib 0.073 | [6] -0.144 | lapatinib -0.017 | pictilisib 0.004

SUPT5H (UniProt O00267)
inactive: saracatinib -0.01 | sotrastaurin -0.021 | alvocidib -0.075 | Tubastatin A 0.007 | [1] -0.004 | defactinib -0.126 | rucaparib -0.062 | [2] 0.039 | encorafenib 0.076 | [3] -0.017 | [4] 0.02 | filanesib -0.005 | zotarolimus 0.042 | idasanutlin -0.062 | alisertib -0.003 | [5] 0.058 | gefitinib 0.028 | [6] 0.027 | lapatinib -0.006 | pictilisib 0.05

SRSF7 (UniProt Q16629)
inactive: saracatinib -0.014 | sotrastaurin 0.12 | alvocidib 0.291 | Tubastatin A 0.006 | [1] -0.226 | defactinib 0.168 | rucaparib 0.3 | [2] -0.04 | encorafenib 0.038 | [3] 0.042 | [4] -0.089 | filanesib 0.422 | zotarolimus -0.015 | idasanutlin 0.327 | alisertib -0.114 | [5] -0.047 | gefitinib 0.084 | [6] 0.013 | lapatinib 0.1 | pictilisib -0.003

TFRC (UniProt P02786)
Chain of UniProt P02786 (P02786 whole entry, looked up): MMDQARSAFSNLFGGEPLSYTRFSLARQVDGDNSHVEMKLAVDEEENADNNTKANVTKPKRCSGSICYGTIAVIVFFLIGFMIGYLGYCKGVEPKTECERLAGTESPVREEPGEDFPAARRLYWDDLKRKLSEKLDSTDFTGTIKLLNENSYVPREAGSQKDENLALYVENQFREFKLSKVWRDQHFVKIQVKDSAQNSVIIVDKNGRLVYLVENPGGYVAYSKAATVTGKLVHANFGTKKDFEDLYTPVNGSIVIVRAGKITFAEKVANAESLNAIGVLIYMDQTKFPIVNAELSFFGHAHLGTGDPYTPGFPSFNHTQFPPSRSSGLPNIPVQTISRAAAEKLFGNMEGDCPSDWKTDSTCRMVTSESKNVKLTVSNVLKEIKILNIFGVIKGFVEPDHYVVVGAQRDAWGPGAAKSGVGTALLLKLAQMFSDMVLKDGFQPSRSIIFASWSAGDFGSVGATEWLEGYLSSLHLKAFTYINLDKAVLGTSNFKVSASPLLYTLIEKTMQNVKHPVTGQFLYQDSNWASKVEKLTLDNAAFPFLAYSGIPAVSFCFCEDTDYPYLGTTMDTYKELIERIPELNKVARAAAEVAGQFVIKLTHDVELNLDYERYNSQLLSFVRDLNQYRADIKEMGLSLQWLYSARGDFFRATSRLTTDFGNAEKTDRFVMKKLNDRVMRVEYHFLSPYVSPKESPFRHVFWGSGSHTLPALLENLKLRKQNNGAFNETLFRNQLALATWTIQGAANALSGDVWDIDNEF
inactive: saracatinib 0.008 | sotrastaurin 0.005 | alvocidib 0.01 | Tubastatin A -0.028 | [1] 0.029 | defactinib -0.03 | rucaparib -0.003 | [2] -0.056 | encorafenib 0.019 | [3] -0.004 | [4] 0.009 | filanesib -0.013 | zotarolimus -0.041 | idasanutlin -0.027 | alisertib -0.05 | [5] 0.017 | gefitinib 0.004 | [6] 0.063 | lapatinib -0.03 | pictilisib 0.048

SORT1 (UniProt Q99523)
inactive: saracatinib 0.038 | sotrastaurin 0.017 | alvocidib 0.012 | Tubastatin A -0.011 | [1] 0.017 | defactinib -0.033 | rucaparib 0 | [2] -0.027 | encorafenib -0.017 | [3] 0.014 | [4] 0.058 | filanesib -0.066 | zotarolimus 0.002 | idasanutlin 0.008 | alisertib -0.016 | [5] -0.032 | gefitinib 0.028 | [6] 0.056 | lapatinib 0.022 | pictilisib 0.003

TEX264 (UniProt Q9Y6I9)
active: [2] 0.629
inactive: saracatinib -0.041 | sotrastaurin -0.027 | alvocidib -0.036 | Tubastatin A -0.077 | [1] 0.13 | defactinib 0.112 | rucaparib 0.407 | encorafenib -0.039 | [3] 0.071 | [4] 0.07 | filanesib -0.169 | zotarolimus 0.059 | idasanutlin -0.076 | alisertib -0.042 | [5] 0.163 | gefitinib 0.164 | [6] -0.046 | lapatinib 0.421 | pictilisib 0.321

SSX2 (UniProt Q16385)
Chain of UniProt Q16385 (Q16385 whole entry, looked up): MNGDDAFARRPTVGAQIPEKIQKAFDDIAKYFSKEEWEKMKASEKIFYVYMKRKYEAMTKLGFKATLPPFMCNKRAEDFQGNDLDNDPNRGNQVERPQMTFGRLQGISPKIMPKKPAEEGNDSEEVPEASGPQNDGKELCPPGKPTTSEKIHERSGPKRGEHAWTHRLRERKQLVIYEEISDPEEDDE
inactive: saracatinib 0.017 | sotrastaurin -0.028 | alvocidib 0.024 | Tubastatin A 0.062 | [1] 0.066 | defactinib -0.114 | rucaparib 0.025 | [2] -0.078 | encorafenib 0.021 | [3] -0.012 | [4] 0.083 | filanesib 0.009 | zotarolimus -0.014 | idasanutlin -0.021 | alisertib 0.035 | [5] 0.025 | gefitinib 0.032 | [6] 0.004 | lapatinib -0.011 | pictilisib 0.064

TAX1BP1 (UniProt Q86VP1)
inactive: saracatinib 0.016 | sotrastaurin -0.057 | alvocidib -0.028 | Tubastatin A -0.01 | [1] -0.016 | defactinib -0.038 | rucaparib -0.003 | [2] -0.06 | encorafenib 0.025 | [3] 0.054 | [4] -0.03 | filanesib -0.043 | zotarolimus -0.009 | idasanutlin 0.069 | alisertib 0.007 | [5] -0.052 | gefitinib 0.001 | [6] 0.033 | lapatinib -0.012 | pictilisib 0.044

SRP68 (UniProt Q9UHB9)
inactive: saracatinib -0.033 | sotrastaurin -0.179 | alvocidib 0.044 | Tubastatin A 0.085 | [1] -0.002 | defactinib -0.019 | rucaparib 0.152 | [2] 0.049 | encorafenib 0.14 | [3] -0.073 | [4] 0.024 | filanesib 0.066 | zotarolimus 0.043 | idasanutlin -0.036 | alisertib -0.029 | [5] 0.016 | gefitinib 0.008 | [6] -0.126 | lapatinib -0.011 | pictilisib -0.054

TBC1D9B (UniProt Q66K14)
Chain of UniProt Q66K14 (Q66K14 whole entry, looked up): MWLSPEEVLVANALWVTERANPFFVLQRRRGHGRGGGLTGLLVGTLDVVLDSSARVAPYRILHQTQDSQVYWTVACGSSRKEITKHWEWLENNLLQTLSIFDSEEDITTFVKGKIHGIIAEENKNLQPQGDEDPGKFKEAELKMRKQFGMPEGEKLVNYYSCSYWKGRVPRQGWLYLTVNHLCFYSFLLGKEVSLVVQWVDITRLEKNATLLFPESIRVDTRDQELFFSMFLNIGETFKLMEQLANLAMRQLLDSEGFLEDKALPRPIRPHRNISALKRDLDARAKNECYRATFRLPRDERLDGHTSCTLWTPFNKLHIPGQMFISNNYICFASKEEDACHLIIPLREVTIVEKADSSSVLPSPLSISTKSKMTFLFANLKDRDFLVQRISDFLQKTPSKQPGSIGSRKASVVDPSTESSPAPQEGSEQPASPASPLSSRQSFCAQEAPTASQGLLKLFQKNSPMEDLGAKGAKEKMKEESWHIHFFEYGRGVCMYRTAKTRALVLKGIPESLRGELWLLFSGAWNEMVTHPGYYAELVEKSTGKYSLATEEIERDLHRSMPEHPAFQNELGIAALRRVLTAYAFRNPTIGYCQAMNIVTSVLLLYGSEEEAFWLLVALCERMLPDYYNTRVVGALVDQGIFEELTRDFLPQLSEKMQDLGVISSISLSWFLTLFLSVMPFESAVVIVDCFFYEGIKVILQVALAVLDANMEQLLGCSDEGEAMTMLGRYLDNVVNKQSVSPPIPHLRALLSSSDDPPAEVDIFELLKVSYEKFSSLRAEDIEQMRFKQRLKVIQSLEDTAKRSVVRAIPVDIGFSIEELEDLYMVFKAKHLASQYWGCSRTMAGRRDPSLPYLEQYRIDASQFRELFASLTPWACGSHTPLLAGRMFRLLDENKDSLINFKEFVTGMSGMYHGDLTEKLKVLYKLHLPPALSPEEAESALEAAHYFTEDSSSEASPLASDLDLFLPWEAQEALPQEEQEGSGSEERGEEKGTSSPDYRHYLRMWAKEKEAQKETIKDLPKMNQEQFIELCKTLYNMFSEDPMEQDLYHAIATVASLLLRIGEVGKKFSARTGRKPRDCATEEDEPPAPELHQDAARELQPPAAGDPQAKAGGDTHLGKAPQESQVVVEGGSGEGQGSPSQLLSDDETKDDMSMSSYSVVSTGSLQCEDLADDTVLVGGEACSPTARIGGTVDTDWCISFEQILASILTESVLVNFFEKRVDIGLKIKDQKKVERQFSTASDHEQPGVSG
inactive: saracatinib -0.023 | sotrastaurin 0.077 | alvocidib -0.059 | Tubastatin A 0.063 | [1] -0.07 | defactinib -0.064 | rucaparib 0.009 | [2] -0.01 | encorafenib 0.065 | [3] 0.027 | [4] -0.037 | filanesib 0.151 | zotarolimus 0.042 | idasanutlin -0.003 | alisertib 0.03 | [5] -0.026 | gefitinib -0.072 | [6] 0.03 | lapatinib -0.031 | pictilisib 0.068

TK1 (UniProt P04183)
inactive: saracatinib 0.067 | sotrastaurin 0.036 | alvocidib -0.028 | Tubastatin A 0.034 | [1] -0.013 | defactinib -0.021 | rucaparib -0.015 | [2] -0.003 | encorafenib -0.005 | [3] 0.024 | [4] -0.012 | zotarolimus -0.023 | idasanutlin -0.011 | alisertib -0.034 | [5] 0.021 | gefitinib -0.018 | [6] 0.073 | lapatinib -0.009 | pictilisib 0.045
active: filanesib -0.258

SLC25A38 (UniProt Q96DW6)
active: [6] 0.447
inactive: saracatinib 0.076 | sotrastaurin -0.027 | alvocidib -0.117 | Tubastatin A -0.035 | [1] -0.015 | defactinib 0.046 | rucaparib -0.002 | [2] 0.026 | encorafenib 0.016 | [3] -0.057 | [4] -0.013 | filanesib -0.01 | zotarolimus -0.029 | idasanutlin -0.069 | alisertib -0.049 | [5] 0.039 | gefitinib 0.013 | lapatinib -0.02 | pictilisib 0.04

STIM1 (UniProt Q13586)
inactive: saracatinib 0.003 | sotrastaurin 0 | alvocidib -0.075 | Tubastatin A -0.029 | [1] -0.001 | defactinib -0.048 | rucaparib 0.011 | [2] -0.047 | encorafenib 0.052 | [3] 0.032 | [4] 0.048 | filanesib -0.123 | zotarolimus 0.041 | idasanutlin 0.02 | alisertib -0.029 | [5] -0.218 | gefitinib 0 | [6] 0.037 | lapatinib -0.011 | pictilisib 0.036

SRRM2 (UniProt Q9UQ35)
Chain of UniProt Q9UQ35 (Q9UQ35 whole entry, looked up): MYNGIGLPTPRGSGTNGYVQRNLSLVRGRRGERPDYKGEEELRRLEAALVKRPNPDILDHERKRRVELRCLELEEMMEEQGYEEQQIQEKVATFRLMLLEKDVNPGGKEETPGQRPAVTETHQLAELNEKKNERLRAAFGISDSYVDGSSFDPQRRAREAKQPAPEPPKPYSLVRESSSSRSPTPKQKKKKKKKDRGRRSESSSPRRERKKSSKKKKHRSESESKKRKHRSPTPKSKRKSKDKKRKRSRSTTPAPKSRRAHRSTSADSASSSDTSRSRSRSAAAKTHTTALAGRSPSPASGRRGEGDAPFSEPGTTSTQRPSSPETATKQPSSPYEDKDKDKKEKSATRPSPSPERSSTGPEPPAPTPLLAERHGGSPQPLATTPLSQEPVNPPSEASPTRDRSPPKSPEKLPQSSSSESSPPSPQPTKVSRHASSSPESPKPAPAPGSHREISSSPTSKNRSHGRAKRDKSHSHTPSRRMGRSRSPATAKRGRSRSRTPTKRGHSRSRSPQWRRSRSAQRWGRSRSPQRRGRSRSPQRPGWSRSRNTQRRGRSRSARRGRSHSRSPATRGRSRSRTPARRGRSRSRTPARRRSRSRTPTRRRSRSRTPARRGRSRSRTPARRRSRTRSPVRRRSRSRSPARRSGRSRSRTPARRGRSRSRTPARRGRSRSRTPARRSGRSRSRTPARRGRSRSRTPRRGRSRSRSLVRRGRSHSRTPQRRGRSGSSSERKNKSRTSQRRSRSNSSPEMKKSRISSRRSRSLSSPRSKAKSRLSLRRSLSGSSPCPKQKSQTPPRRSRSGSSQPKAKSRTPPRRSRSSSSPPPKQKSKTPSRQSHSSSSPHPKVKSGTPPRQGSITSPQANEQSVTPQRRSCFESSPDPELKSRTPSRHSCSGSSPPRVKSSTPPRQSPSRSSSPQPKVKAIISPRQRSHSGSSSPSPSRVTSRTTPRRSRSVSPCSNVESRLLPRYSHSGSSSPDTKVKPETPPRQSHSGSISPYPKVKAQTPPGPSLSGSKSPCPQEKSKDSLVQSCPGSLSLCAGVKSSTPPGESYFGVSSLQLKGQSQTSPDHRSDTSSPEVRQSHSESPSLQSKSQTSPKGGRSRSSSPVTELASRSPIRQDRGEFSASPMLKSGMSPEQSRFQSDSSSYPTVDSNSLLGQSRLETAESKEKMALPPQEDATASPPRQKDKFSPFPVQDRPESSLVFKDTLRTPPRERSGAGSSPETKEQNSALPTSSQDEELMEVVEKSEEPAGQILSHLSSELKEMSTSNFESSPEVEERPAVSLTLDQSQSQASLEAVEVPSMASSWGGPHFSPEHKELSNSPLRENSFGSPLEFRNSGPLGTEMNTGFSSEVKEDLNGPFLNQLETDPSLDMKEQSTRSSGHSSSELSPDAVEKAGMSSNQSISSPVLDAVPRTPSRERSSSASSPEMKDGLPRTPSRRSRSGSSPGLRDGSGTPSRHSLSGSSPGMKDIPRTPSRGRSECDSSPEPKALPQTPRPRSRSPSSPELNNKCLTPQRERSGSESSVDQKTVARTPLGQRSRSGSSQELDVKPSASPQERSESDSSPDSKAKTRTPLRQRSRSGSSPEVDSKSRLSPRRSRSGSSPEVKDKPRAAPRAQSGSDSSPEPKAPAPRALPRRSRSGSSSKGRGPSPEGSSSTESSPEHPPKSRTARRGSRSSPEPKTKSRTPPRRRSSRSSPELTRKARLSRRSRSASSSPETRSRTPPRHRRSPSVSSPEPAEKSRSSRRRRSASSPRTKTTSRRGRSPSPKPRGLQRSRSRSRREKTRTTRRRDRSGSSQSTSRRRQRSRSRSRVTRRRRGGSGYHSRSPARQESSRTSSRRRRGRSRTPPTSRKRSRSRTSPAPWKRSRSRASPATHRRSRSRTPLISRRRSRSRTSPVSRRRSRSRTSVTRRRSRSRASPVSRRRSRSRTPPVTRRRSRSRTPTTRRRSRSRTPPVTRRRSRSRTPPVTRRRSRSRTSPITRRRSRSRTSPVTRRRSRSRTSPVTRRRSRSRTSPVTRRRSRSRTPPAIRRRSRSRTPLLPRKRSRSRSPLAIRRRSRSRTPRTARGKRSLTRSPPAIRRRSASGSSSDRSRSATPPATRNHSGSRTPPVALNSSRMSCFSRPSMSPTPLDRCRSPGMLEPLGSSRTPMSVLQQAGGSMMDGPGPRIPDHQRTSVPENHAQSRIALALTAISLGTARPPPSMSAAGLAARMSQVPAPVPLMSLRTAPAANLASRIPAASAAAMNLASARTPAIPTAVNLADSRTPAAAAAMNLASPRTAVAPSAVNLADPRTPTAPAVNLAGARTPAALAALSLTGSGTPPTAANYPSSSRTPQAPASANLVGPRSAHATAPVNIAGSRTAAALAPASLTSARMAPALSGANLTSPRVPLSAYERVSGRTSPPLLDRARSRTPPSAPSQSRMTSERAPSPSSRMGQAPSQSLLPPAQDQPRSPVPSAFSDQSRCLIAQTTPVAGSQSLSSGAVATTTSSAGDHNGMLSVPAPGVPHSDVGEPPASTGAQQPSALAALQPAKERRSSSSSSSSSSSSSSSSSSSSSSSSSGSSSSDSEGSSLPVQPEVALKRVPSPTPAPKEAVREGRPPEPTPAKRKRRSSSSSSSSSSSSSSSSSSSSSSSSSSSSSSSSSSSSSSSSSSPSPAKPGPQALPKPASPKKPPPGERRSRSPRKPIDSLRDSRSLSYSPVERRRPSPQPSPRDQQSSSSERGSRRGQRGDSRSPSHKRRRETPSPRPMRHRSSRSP
active: alvocidib -0.412
inactive: saracatinib -0.026 | sotrastaurin -0.048 | Tubastatin A 0.093 | [1] -0.264 | defactinib -0.298 | rucaparib 0.013 | [2] -0.009 | encorafenib -0.013 | [3] 0.047 | [4] 0.018 | filanesib 0.097 | zotarolimus 0.05 | idasanutlin 0.166 | alisertib -0.121 | [5] -0.293 | gefitinib 0.018 | [6] 0.028 | lapatinib 0.01 | pictilisib 0.117

STOM (UniProt P27105)
inactive: saracatinib -0.015 | sotrastaurin 0.039 | alvocidib 0.169 | Tubastatin A 0.016 | [1] -0.019 | defactinib 0.068 | rucaparib 0.006 | [2] -0.03 | encorafenib 0.016 | [3] 0.002 | [4] 0.004 | filanesib -0.068 | zotarolimus -0.083 | idasanutlin 0.046 | alisertib -0.154 | [5] -0.045 | gefitinib -0.062 | [6] -0.004 | lapatinib 0.067 | pictilisib -0.022
